# Hit rate of the full screen: of about 220,000 compounds, about 2,000 (0.91%) were called active. Another 2% or so got no clear call; they are omitted. Cut-off read from the data, not from the text of the source: inconclusive = inhibition above about 80% without an active follow-up result; inactive = below that; test concentration not stated here. Only a sample is shown. Potency and affinity values are given separately.
# Test: M. tuberculosis H37Rv growth inhibitors, H37Rv strain (AID 1626);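 note: bacteria incubated seven days before Alamar blue readout; 0% = bacteria only wells and 100% = bacteria with antibiotic wells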
# Details: hits give high values, concentration not given here
row,Structure (SMILES),inhibition
1,O=C(CN1CCCCC1)c1ccc(OC(F)F)cc1,-5.74% (inactive)
2,c1ccc(N2CCOCC2)c(Nc2nc3ccccc3n3cnnc23)c1,8.42% (inactive)
3,c1ccc(N2CCCCC2)c(Nc2nc3ccccc3n3cnnc23)c1,14.3% (inactive)
4,Nc1cc(OC(=O)c2cccs2)nn1S(=O)(=O)c1ccc(F)cc1,5.67% (inactive)
5,Cc1ccc(NC(=O)Cn2c(O)c(N=NC(=O)c3cc([N+](=O)[O-])ccc3O)c3ccccc32)cc1,45.8% (inactive)
6,Cc1cc(N2CCN(c3ccccc3)CC2)nc(-c2ccccc2)n1,-10.3% (inactive)
7,Cc1cc(N2CCN(c3ccccc3)CC2)nc(N)n1,-2.3% (inactive)
8,Cc1cc(Cl)nc(-n2nc(C)cc2C)n1,-0.69% (inactive)
9,Cc1cc(C)n(-c2nc3ccccc3nc2N2CCC(C)CC2)n1,2.59% (inactive)
10,O=c1cn[nH]c2ccccc12,-1.28% (inactive)
11,CCOc1cc(/C=N\NC(=O)C2C(=O)NCC2c2ccccc2)ccc1OC (configuration not stated),-8.61% (inactive)
12,Cc1c(Br)ccc(NC(=O)CCN2C(=O)C3C4CCC(C4)C3C2=O)c1C (configuration not stated),-22.5% (inactive)
13,CCOC(=O)c1c(N2C(=O)C3CC(C)=C(C)CC3C2=O)sc(C)c1C (configuration not stated),-1.38% (inactive)
14,COc1ccc(NC(=O)CNc2ccc(C#N)cc2)cc1,-4.76% (inactive)
15,N#Cc1ccccc1NC(=O)CNc1ccc(Cl)c(C(F)(F)F)c1,1.74% (inactive)
16,COc1ccccc1NC(=O)CNc1ccc(F)c(Cl)c1,-4.82% (inactive)
17,COc1ccc(NC(=O)CNc2cccc(C#N)c2)cc1Cl,-9.7% (inactive)
18,Cc1noc(C)c1/C=N/Nc1ccccn1,-11.2% (inactive)
19,COC(=O)c1ccccc1NC(=O)c1sc(N)nc1C,-3.82% (inactive)
20,CCC/C=C1/CCCOC(C(=O)NCc2ccccc2)(C(F)(F)F)C1 (configuration not stated),-24.5% (inactive)
21,O=C(Nc1ccc(-c2csc(Nc3ccccc3)n2)cc1)c1cc([N+](=O)[O-])cc(C(F)(F)F)c1,50.3% (inactive)
22,O=C(Nc1ccc(-c2csc(Nc3ccccc3)n2)cc1)c1cccc(C(F)(F)F)c1,14.9% (inactive)
23,O=C(Nc1cccc(-c2csc(Nc3cccc(C(F)(F)F)c3)n2)c1)c1cc([N+](=O)[O-])cc(C(F)(F)F)c1,-8.7% (inactive)
24,O=C(Nc1ccc(-c2csc(Nc3cccc(C(F)(F)F)c3)n2)cc1)c1ccccc1,0.91% (inactive)
25,CCOc1ccccc1N(CC(=O)NCc1ccccc1)C(=O)CCC(=O)Nc1cc(C)ccn1,-1.77% (inactive)
26,Cc1cc(NCCCN2CCOCC2)n2c(nc3ccccc32)c1C#N,-4.69% (inactive)

row,Structure (SMILES),inhibition
1,CC1=C(C(=O)OC(C)C)C(c2cccs2)n2ncnc2N1 (configuration not stated),7.3% (inactive)
2,O=C(/C=C\c1ccco1)c1ccc(NC(=O)c2ccco2)cc1,-2.87% (inactive)
3,CC(=O)Nc1ccc(C(=O)/C=C/c2ccco2)cc1,-0.44% (inactive)
4,COCCCNC(=S)N(Cc1ccccc1)Cc1nc2ccccc2c(=O)[nH]1,-7.77% (inactive)
5,NC(=O)C(=CNc1nc(-c2ccc(Cl)c(Cl)c2)cs1)C(N)=O,-3.81% (inactive)
6,OC1=C(O)c2nc3cc(C(F)(F)F)ccc3nc21,-3.35% (inactive)
7,COc1cccc(NCc2ccc([N+](=O)[O-])s2)c1,15.2% (inactive)
8,COc1ccc(NCc2ccc([N+](=O)[O-])s2)c(OC)c1,79.8% (inactive)
9,CCCCNS(=O)(=O)c1ccc(NC(=O)C2CCCO2)cc1 (configuration not stated),6.1% (inactive)
10,COC(=O)c1ccc(NC(=O)C2CCCO2)cc1 (configuration not stated),-10.3% (inactive)
11,NC(=O)c1ccc(NC(=O)C2CCCO2)cc1 (configuration not stated),-8.76% (inactive)
12,COC(=O)c1ccc(NC(=O)C2C3C=CC(O3)C2C(=O)O)cc1 (configuration not stated),-12.1% (inactive)
13,CCOC(=O)c1cc(NC(=O)C2CCCO2)cc(C(=O)OCC)c1 (configuration not stated),3.41% (inactive)
14,CCCCNC(=O)c1ccc(NC(=O)C2CCCO2)cc1 (configuration not stated),0.89% (inactive)
15,CC(C)COC(=O)c1ccc(NC(=O)C2C3C=CC(C3)C2C(=O)O)cc1 (configuration not stated),58.1% (inactive)
16,COC(=O)c1ccc(NC(=O)c2ccc(NC(=O)C3CCCO3)cc2)cc1 (configuration not stated),10.1% (inactive)
17,Cn1ncc(C#N)c1NC(=O)C1CC(c2ccc(Cl)c(Cl)c2)=NO1 (configuration not stated),-5.17% (inactive)
18,COC(=O)c1[nH]c2ccccc2c1NC(=O)CN1CC(C)OC(C)C1 (configuration not stated),-0.75% (inactive)
19,CCOC(=O)N1CCN(C(=O)Cc2ccc(C)cc2)CC1,-3.57% (inactive)
20,CN(C)C(CNC(=S)Nc1ccccc1Cl)c1cccnc1 (configuration not stated),7.94% (inactive)
21,CCCCOC(=O)c1ccc(NC(=O)C(=O)NCC2CCCO2)cc1 (configuration not stated),34.8% (inactive)
22,CCOC(=O)c1ccc(NC(=O)C(=O)NCC2CCCO2)cc1 (configuration not stated),65.4% (inactive)
23,COc1ccc(Br)c2oc(S)cc(=O)c12,-4.76% (inactive)
24,CCN(CC)C(=O)C1CCCN(Cc2ccc(F)c(F)c2)C1 (configuration not stated),-6.74% (inactive)
25,CCC(CC)C(=O)Nc1ccc([N+](=O)[O-])cn1,1.14% (inactive)
26,CCCc1nc(SCC(=O)Nc2cc(C)on2)c2c(=O)n(C)c(=O)n(C)c2n1,5.55% (inactive)

row,Structure (SMILES),inhibition
1,CN(C)c1ccc(-c2nc3ccccc3n2C)cc1,-2.73% (inactive)
2,Cc1ccc(NCc2nc3ccccc3n2C)cc1,6.89% (inactive)
3,Cc1cccc(NCc2nc3ccccc3n2C)c1,-0.92% (inactive)
4,Cn1c(Cl)nc2ccccc21,-1.9% (inactive)
5,CCCCn1c(/N=C/c2ccc(N(C)C)cc2)nc2ccccc21,-13.8% (inactive)
6,Cn1c(CNc2ccccc2)nc2ccccc21,5.08% (inactive)
7,CC(=O)Nc1nc(=S)n(-c2ccccc2)[nH]1,-1.91% (inactive)
8,COC(=O)C1CCN(C(=O)COC(=O)CC(NC(C)=O)c2ccccc2)CC1 (configuration not stated),-3.65% (inactive)
9,Fc1cccc2sc(N3CCCCC3)nc12,-9.23% (inactive)
10,COc1ccccc1NC(=O)CCc1nc(-c2ccccc2F)no1,2% (inactive)
11,O=C(NC1=NC2CCCCC2N1)c1ccccc1 (configuration not stated),1.79% (inactive)
12,Cc1ccc(O)c(C2=Nc3ccccc3N=C(c3cccc([N+](=O)[O-])c3)C2)c1,3.86% (inactive)
13,Cc1ccc(C2=Nc3ccccc3N=C(c3ccc([N+](=O)[O-])cc3)C2)c(O)c1,0.53% (inactive)
14,CCc1cccc(CC)c1NC(=S)Nc1cccc(Cl)c1Cl,2.37% (inactive)
15,CCCCCn1c(=O)c(-c2nc3ccccc3[nH]2)c(O)c2ccccc21,52.9% (inactive)
16,CCCn1nc(C(=O)Nc2nc3ccccc3[nH]2)c2ccccc2c1=O,59.6% (inactive)
17,CCn1c(=O)c(-c2nc3ccccc3[nH]2)c(O)c2ccccc21,43.3% (inactive)
18,CCn1c(=O)c(C(=O)Nc2ccccn2)c(O)c2ccccc21,-3.43% (inactive)
19,CC1Cc2ccccc2N1C(=O)c1ccc(N2CCCC2)c([N+](=O)[O-])c1 (configuration not stated),4.46% (inactive)
20,CCN(C(=O)CSc1nc(-c2ccccc2)c(-c2ccccc2)[nH]1)C1CCS(=O)(=O)C1 (configuration not stated),0.12% (inactive)
21,CSc1ncccc1C(=O)OCC(=O)N(CC(C)C)C1CCS(=O)(=O)C1 (configuration not stated),-5.78% (inactive)
22,CCCn1c(SCC(=O)Nc2ccc(OC)cc2[N+](=O)[O-])n[nH]c1=O,1.11% (inactive)
23,O=C1Nc2ccccc2N(O)N1c1ccc(Cl)cc1,-3.86% (inactive)
24,O=C(C1=C[C@@H](C2CC2)C[C@@H](OCc2ccc(CO)cc2)O1)N1CCN(Cc2ccccc2)CC1,0.13% (inactive)
25,O=C(CCC(=O)N1CCN(c2ccccn2)CC1)Nc1nnc(C(F)(F)F)s1,-6.15% (inactive)
26,COc1ccccc1N1CCN(C(=O)COc2ccc(S(=O)(=O)NC(C)(C)C)cc2)CC1,0.98% (inactive)

row,Structure (SMILES),inhibition
1,CN1CC=C(c2c[nH]c3ccccc23)CC1,-7.46% (inactive)
2,O=C(Nc1ccc2c(c1)OCO2)c1ccc(Br)s1,9.98% (inactive)
3,CCN(c1ccccc1)S(=O)(=O)c1ccc(C(=O)Nc2nnc(-c3ccco3)o2)cc1,61.3% (inactive)
4,CC(=O)Nc1nnc(-c2ccco2)o1,0.62% (inactive)
5,CN(C)S(=O)(=O)c1ccc(C(=O)Nc2nnc(-c3ccco3)o2)cc1,-14.7% (inactive)
6,Cc1nn(-c2ccccc2)c(C)c1C(=O)Nc1ccc(N2CCOCC2)cc1,-4.12% (inactive)
7,O=C(Nc1nnc(-c2ccco2)o1)c1ccc(S(=O)(=O)N2CCCC2)cc1,41.6% (inactive)
8,CCC(=O)Nc1nnc(-c2ccco2)o1,10.2% (inactive)
9,O=C(Nc1nnc(-c2ccco2)o1)C1CC1,4.4% (inactive)
10,O=C(Nc1nnc(-c2ccco2)o1)c1ccc(N2C(=O)CCC2=O)cc1,-1.43% (inactive)
11,COCCCNC(=O)CN(c1cc(Cl)ccc1OC)S(=O)(=O)c1ccc(C)c([N+](=O)[O-])c1,-9.07% (inactive)
12,O=C(c1ccco1)N1CCN(c2ccc(S(=O)(=O)N3CCCC3)cc2)CC1,-12.6% (inactive)
13,Cc1ccc(NCCNc2ccc(C)cc2)cc1,5.4% (inactive)
14,C[N+](C)(CC#Cc1ccccc1)CC(=O)c1ccc(Cl)cc1,0.9% (inactive)
15,Cc1ccc(-c2cc(C(=O)N/N=C/c3c(C)nn(C)c3C)c3ccccc3n2)c(C)c1,-2.59% (inactive)
16,CCCc1nnc2n1N=C(c1ccc([N+](=O)[O-])cc1)CS2,3% (inactive)
17,O=C(COc1ccccc1)Nc1nnc(-c2ccco2)o1,-3.85% (inactive)
18,O=C(Nc1ccncc1)c1ccc2ccccc2c1,1.37% (inactive)
19,Cc1cccc(NC(=O)c2ccc([N+](=O)[O-])s2)c1C,53.1% (inactive)
20,Cc1cccc(C)c1NC(=O)c1ccc([N+](=O)[O-])s1,11.5% (inactive)
21,Cn1nnc(NC(=O)c2ccc3ccccc3c2)n1,0.14% (inactive)
22,O=C(Nc1nnc(-c2ccco2)o1)c1cccc(N2C(=O)CCC2=O)c1,2.38% (inactive)
23,Cc1cccc(C(=O)Nc2nnc(-c3ccncc3)o2)c1,62.6% (inactive)
24,O=C(Cc1ccccc1)Nc1nnc(-c2ccco2)o1,1.37% (inactive)
